Source: PubChem BioAssay
Shown are actives, neighbours in structure and some others; about 28% of the full set was active somewhere.
CYP2C19 activ = activators of human cytochrome P450 2C19; P33261; recombinant CYP2C19, luciferin-H EGE luminescence; active compounds read high; 0 = fully inhibited enzyme, 1 = untreated enzyme; activation factor at 5 µM; 96,000 tested, under 10 active;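 active means activation factor of at least 2 at 5 µM in the primary screen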;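 further: 0 = wells with 2.5 mM tranylcypromine and 1 = vehicle-only wells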
CYP2C19 inh = human CYP2C19 inhibition. P33261. CYP2C19 Supersomes, luciferin-H EGE luminescence, 30 min. inhibition, % at 5 µM. actives 21% (n = 96,000);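 active means CYP2C19 inhibition above a set limit at 5 µM in the primary screen, cut at about 50% in these data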;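 further: plate controls were negative control wells for no effect and 2.5 mM tranylcypromine positive control for full effect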
CYP2C9 inhib = human CYP2C9 inhibition | P11712 | CYP2C9 Supersomes, luciferin-H conversion, luminescence | inhibition, % at 5 µM | actives 20% (n = 96,000) | AID 777;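 active means blocking of liver enzyme CYP2C9 beyond about 50% at 5 µM, limit read from the data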
Target sequence (P11712 whole entry, looked up): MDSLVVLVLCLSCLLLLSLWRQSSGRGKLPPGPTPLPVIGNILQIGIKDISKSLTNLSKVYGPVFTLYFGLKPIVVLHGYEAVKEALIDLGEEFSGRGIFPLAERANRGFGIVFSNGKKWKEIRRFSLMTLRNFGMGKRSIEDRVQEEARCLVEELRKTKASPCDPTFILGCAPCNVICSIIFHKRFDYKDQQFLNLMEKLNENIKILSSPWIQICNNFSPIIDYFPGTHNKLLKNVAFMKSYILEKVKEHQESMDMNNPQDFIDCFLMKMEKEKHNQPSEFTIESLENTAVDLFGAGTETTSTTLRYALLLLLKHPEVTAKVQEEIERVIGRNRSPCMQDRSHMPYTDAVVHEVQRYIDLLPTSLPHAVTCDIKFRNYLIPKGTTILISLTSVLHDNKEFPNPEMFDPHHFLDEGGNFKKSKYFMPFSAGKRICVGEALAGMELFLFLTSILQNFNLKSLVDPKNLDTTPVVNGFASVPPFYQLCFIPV
CD11b adhes enh = CD11b/CD18-fibrinogen binding enhancement | activation, % at 10 µM | P05107+P11215 | K562 CD11b/CD18 adhesion to fibrinogen, ATPlite luminescence | AID 1499 | actives 0.07% (n = 93,000);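 active means 10 µM primary screen giving 50% or more activity, confirmed by 40% or more on retest at that dose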
CD11b adhes inh = CD11b/CD18-fibrinogen binding inhibition. P05107+P11215. AID 1497. K562 CD11b/CD18 adhesion to fibrinogen, ATPlite luminescence; Mn2+ added to activate the integrin. inhibition, % at 10 µM. actives 0.54% (n = 93,000);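 active means primary inhibition of 50% or more at 10 µM, then 40% or more on retest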
CYP2C9 activ = CYP2C9 (human) activation. P11712. recombinant CYP2C9, luciferin-H conversion, luminescence; active compounds read high; factor 1 = untreated enzyme, 0 = blocked. activation factor at 5 µM. actives 1.4% (n = 96,000). AID 1024;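 active means activation factor of 2 or more for CYP2C9 at a 5 µM dose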;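 further: 0 = sulfaphenazole-blocked wells and 1 = vehicle-only wells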
Active calls of the source: *; . = no result shown.

SMILES	CYP2C19 activ	CYP2C19 inh	CYP2C9 inhib	CD11b adhes enh	CD11b adhes inh	CYP2C9 activ
COc1ccc(CNC(=S)Nc2cc(C)ccc2C)cc1	0	97.7*	15.9	-0.6	8.8	0.8
CO/N=C/NC(=O)c1ccc([N+](=O)[O-])c(CS(=O)(=O)c2ccc(Cl)cc2)c1	1	1.6	15.4	-5.2	-4.6	0.8
COC(=O)CN(c1ccc2c(c1)OCCO2)S(=O)(=O)c1ccccc1	0.2	83.8*	63.5*	-8.9	-3.2	0.4
COc1ccc(CCC(=O)Nc2ccc(Br)cn2)cc1	0.2	81.0*	21.3	0.8	2.4	0.8
COc1ccccc1NC(=O)CSc1nnc(C2CCCCC2)n1C	0.3	65.4*	8.5	1.2	-1.7	0.9
Cc1noc(NS(=O)(=O)c2ccc(NC(=O)CSc3n[nH]c(-c4ccccc4)n3)cc2)c1C	1	1.1	28.1	-0.2	-9.4	0.7
COc1cc(Cl)c(C)cc1NC(=O)CSC	0.5	52.2*	14.6	-1.4	-6.8	0.9
O=S(=O)(c1ccccc1)N1CCn2c(nc3ccccc32)C1	0.3	71.1*	24.2	1.9	-0.7	0.8
CCC(OC(=O)c1cccs1)C(=O)NCc1ccc2c(c1)OCO2 (centres undefined)	0.3	69.4*	79.2*	10.6	-35.1	0.2
c1ccc(-n2ncc3c(NCc4cccnc4)ncnc32)cc1	0.8	16.3	68.7*	1.3	0.5	0.3
CC(=O)N(Cc1ccco1)c1nc(C(=O)Nc2ccc(Cl)cc2)c(C)s1	.	.	.	-1.4	36.9	.
COc1ccc(CCNC(=S)Nc2cccc(C)c2C)cc1	0.4	57.8*	26.0	3.9	-6.1	0.7
CS(=O)(=O)c1ccc2nc(NC(NC(=O)c3ccco3)(C(F)(F)F)C(F)(F)F)sc2c1	0.5	50.0*	99.0*	-2.3	29.3	0
COc1cccc(CC(NC(C)=O)C(=O)NC2CCN(c3nc(C)cc(C)c3C#N)CC2)c1 (centres undefined)	0.3	67.3*	27.9	1.7	-1.5	0.7
CCCOC(=O)CSc1nc(N)c(C#N)c(CC)c1C#N	0.8	24.7	4.0	-2.5	-42.5	1
CCNC(=O)CN(CCc1ccccc1)S(=O)(=O)c1ccc(OC)cc1	0	96.3*	87.7*	-1.9	-0.8	0.1
COc1ccc(CC(CC(=O)O)C(=O)Nc2ccc(OC)cc2)cc1 (centres undefined)	1.1	-7.5	-0.8	-3.3	1.9	1
COc1cccc(NC(=O)CN(c2ccc(C)cc2)S(=O)(=O)c2c(C)nn(C)c2C)c1	0.3	69.1*	75.7*	-4.6	2.6	0.2
O=C(c1cc(-c2ccc(Cl)cc2Cl)on1)N1CCN(C(=O)c2ccco2)CC1	0.4	58.5*	26.4	0.5	1.0	0.7
O=c1[nH]c2cnccc2n1-c1ccccc1	1.2	-19.1	-8.0	0.6	-5.7	1.1
CCn1c(CSc2nnc(-c3ccc4c(c3)OCO4)o2)nc2cc(S(=O)(=O)N(C)C)ccc21	0.2	82.7*	81.1*	-1.7	7.7	0.2
O=C(CSc1nccc(=O)[nH]1)Nc1ccc(F)c(Cl)c1	1	-0.7	21.9	4.3	-34.3	0.8
CC(=O)NCCOC(=O)Nc1cccnc1	1.1	-9.2	0.9	-0.9	-12.3	1
Cc1ccc2nc(SC(C)C(=O)NCc3ccc4c(c3)OCO4)[nH]c2c1 (centres undefined)	.	.	.	0.1	-15.2	.
O=C1NCCN1C(=O)N(c1ccccc1)c1ccccc1	1	4.0	-1.4	0.3	-14.0	1
SMILES	CYP2C19 activ	CYP2C19 inh	CYP2C9 inhib	CD11b adhes enh	CD11b adhes inh	CYP2C9 activ
COc1cc2c(C(=O)NC3CCCCCC3)cn(C)c(=O)c2cc1OC	1	4.2	13.9	.	.	0.9
Cc1onc(-c2ccccc2Cl)c1C(=O)NCc1ccc(S(N)(=O)=O)cc1	0.9	12.4	44.6	-1.9	0.9	0.6
CCOc1ccc(-n2cnnn2)cc1S(=O)(=O)N1CCCCC1	1.1	-13.8	-28.0	0.3	10.9	1.3
Cc1ccc(C)c(-n2ccnc2SCC(=O)O)c1	1	3.5	58.9*	-3.1	-9.0	0.4
C=CCn1c(Cc2cccs2)nnc1SCC(=O)c1ccc(F)cc1	0.1	93.0*	56.1*	-0.1	1.3	0.4
CC(C)C(=O)NC(c1ccccc1Cl)c1c(O)ccc2ccccc12 (centres undefined)	0.8	21.9	12.0	-0.6	-1.7	0.9
N#Cc1cc2c(nc1SCC(=O)Nc1nccs1)CCCCC2	0.9	6.2	54.5*	38.0	-32.7	0.5
COc1ccc(C2(C(F)(F)F)NC(=O)N(C)C(=O)N2C)cc1 (centres undefined)	0.9	11.6	-4.1	-1.6	-7.0	1
Cc1onc(-c2ccccc2Cl)c1C(=O)NCc1ccc(N2CCCC2=O)cc1	0.5	53.0*	67.4*	2.6	-8.9	0.3
CSC1=C(C#N)C(CC(C)C)C(C(C)=O)=C(C)N1 (centres undefined)	0.2	81.5*	48.8	-0.8	-12.3	0.5
CN1CCOc2cc(S(=O)(=O)Nc3ccc(F)cc3)ccc21	0.1	87.0*	59.7*	-5.7	23.0	0.4
COc1ccc2cc3cc(C(=O)N4CCN(Cc5ccc6c(c5)OCO6)CC4)oc3nc2c1	0.8	20.1	52.9*	.	.	0.5
O=C(NCCOc1cccc(Cl)c1Cl)c1cc(-n2cnnc2)ccc1Cl	0.3	69.6*	54.3*	-4.8	-3.6	0.5
COc1ccc(C(=O)Cn2c3ccccc3n3nc(CCC(=O)O)c(=O)nc23)cc1OC	0.7	30.8	-11.0	1.4	-29.4	1.1
O=C(c1cccs1)c1ccc(-c2cccs2)s1	0.5	48.7	73.9*	0.7	36.1	0.3
CCCCC1CC1C(=O)Nc1ncc2c(n1)CC(C)(C)CC2=O (centres undefined)	0.9	14.1	19.3	-4.1	11.2	0.8
CCOc1cccc(OCCCNCCCOC)c1	1.1	-7.7	-2.4	.	.	1
COCCCNC(=O)CSC1=Nc2ccccc2C2=NC(CC(=O)NCc3ccccc3)C(=O)N12 (centres undefined)	1	3.7	21.9	0.0	0.0	0.8
CCOC(=O)N1CCN(C(=O)CN(C2CCCCC2)S(=O)(=O)c2ccc(Cl)cc2)CC1	0.8	16.3	22.2	-2.4	-22.9	0.8
CCOC(=O)C1=C(C)Nc2nnnn2C1c1c[nH]c2ccccc12 (centres undefined)	0.1	90.2*	84.0*	-0.4	-1.6	0.2
